# Experimental data as given in PMC7862700, “An all-to-all approach to the identification of sequence-specific readers for epigenetic DNA modifications on cytosine”.
# Tests used:
# Assay in all cases: DAPPL (digital affinity profiling via proximity ligation, sequencing); 10 mM Tris-HCl pH 7.5, 50 mM NaCl, 1 mM DTT, 4% glycerol, room temperature, 30 min; GST-TFs on glutathione beads, 16-mer random dsDNA library, 0.1% formaldehyde crosslink after washing; high values mean tight binding
# FEV = molecular target: T1, FEV (Homo sapiens, UniProt Q99581 1-238); conditions: protein: recombinant; tags: N-terminal GST; dsDNA, one strand shown
# T1 sequence: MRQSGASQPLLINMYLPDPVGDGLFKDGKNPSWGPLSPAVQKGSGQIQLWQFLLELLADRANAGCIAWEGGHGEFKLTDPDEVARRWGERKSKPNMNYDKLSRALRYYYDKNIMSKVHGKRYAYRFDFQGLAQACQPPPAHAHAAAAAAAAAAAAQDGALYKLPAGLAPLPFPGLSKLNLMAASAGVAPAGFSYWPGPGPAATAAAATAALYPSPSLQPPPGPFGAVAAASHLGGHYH
# Summary of the method: (§1)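 Binding signal is each hexamer's read frequency for a factor divided by its frequency in the tag-only sample. The factors were GST-fused human transcription factors from yeast, captured on glutathione beads, DNA-barcoded and pooled with that sample. Pools were incubated with 200 nmole of a random double-stranded 16-mer DNA library in Tris/NaCl/DTT/glycerol buffer at room temperature for 30 min, then washed, crosslinked with 0.1% formaldehyde, proximity-ligated with BsaI/T4 ligase (1 h, 37 °C), PCR-amplified and sequenced on an Illumina NextSeq500.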
# ETV5 = ETV5 (Homo sapiens, UniProt P41161 1-510); conditions: protein: recombinant; tags: N-terminal GST; dsDNA, one strand shown
# Summary of the method: as §1
# HSF1 = HSF1 (Homo sapiens, UniProt Q00613 1-529); conditions: protein: recombinant; tags: N-terminal GST; chain copies: 3; dsDNA, one strand shown
# Summary of the method: as §1
# SPIC = molecular target: T2, SPIC (Homo sapiens, UniProt Q8N5J4 1-248); conditions: protein: recombinant; tags: N-terminal GST; dsDNA, one strand shown
# T2 sequence: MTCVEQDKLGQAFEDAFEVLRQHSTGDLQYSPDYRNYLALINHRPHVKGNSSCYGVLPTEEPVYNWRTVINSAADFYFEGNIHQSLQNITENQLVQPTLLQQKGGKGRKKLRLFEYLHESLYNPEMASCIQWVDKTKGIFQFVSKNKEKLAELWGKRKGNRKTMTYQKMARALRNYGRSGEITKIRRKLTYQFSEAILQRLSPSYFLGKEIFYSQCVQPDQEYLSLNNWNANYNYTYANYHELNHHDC
# Summary of the method: as §1
# ELF4 = ELF4 (Homo sapiens, UniProt Q99607 1-663); conditions: protein: recombinant; tags: N-terminal GST; dsDNA, one strand shown
# Summary of the method: as §1
# ELK4 = molecular target: T3, ELK4 (Homo sapiens, UniProt P28324-2 1-405); conditions: protein: recombinant; tags: N-terminal GST; dsDNA, one strand shown
# T3 sequence: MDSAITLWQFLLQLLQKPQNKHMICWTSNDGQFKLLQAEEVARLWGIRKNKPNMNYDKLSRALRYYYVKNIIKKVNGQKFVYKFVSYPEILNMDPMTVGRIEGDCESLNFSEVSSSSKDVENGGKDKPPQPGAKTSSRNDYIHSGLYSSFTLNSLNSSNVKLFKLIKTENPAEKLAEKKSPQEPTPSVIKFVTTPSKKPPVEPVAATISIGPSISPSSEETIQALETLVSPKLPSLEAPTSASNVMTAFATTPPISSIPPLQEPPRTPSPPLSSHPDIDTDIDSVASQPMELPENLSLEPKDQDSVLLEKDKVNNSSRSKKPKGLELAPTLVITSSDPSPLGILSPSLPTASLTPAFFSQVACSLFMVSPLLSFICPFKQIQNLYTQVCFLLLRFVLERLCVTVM
# Summary of the method: as §1
# ETV2 = molecular target: T4, ETV2 (Homo sapiens, UniProt O00321 1-342); conditions: protein: recombinant; tags: N-terminal GST; dsDNA, one strand shown
# T4 sequence: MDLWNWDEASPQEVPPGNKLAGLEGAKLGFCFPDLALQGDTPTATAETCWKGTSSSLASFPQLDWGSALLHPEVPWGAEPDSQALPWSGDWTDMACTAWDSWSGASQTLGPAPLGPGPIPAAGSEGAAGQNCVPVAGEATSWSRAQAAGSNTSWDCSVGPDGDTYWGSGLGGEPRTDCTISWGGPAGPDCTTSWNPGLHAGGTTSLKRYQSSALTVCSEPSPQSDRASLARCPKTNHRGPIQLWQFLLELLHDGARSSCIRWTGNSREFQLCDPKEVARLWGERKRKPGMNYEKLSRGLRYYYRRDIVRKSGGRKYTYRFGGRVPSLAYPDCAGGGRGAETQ
# Summary of the method: as §1
# ELF3 = molecular target: T5, ELF3 (Homo sapiens, UniProt P78545 1-371); conditions: protein: recombinant; tags: N-terminal GST; dsDNA, one strand shown
# T5 sequence: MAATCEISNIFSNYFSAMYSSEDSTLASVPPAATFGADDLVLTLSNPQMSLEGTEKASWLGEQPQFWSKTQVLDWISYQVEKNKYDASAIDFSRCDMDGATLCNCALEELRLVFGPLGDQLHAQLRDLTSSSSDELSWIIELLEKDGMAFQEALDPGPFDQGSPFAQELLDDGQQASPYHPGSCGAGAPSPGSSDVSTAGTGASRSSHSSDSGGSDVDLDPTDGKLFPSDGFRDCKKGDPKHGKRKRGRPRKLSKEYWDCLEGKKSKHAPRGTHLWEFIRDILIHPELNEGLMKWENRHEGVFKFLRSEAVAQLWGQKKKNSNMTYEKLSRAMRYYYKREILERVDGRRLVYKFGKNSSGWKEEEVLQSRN
# Summary of the method: as §1
# CRX = CRX (Homo sapiens, UniProt O43186 1-299); conditions: protein: recombinant; tags: N-terminal GST; dsDNA, one strand shown
# Summary of the method: as §1
# ETV1 = ETV1 (Homo sapiens, UniProt P50549 1-477); conditions: protein: recombinant; tags: N-terminal GST; dsDNA, one strand shown
# Summary of the method: as §1
# ERF = molecular target: T6, ERF (Homo sapiens, UniProt P50548 1-548); conditions: protein: recombinant; tags: N-terminal GST; dsDNA, one strand shown
# T6 sequence: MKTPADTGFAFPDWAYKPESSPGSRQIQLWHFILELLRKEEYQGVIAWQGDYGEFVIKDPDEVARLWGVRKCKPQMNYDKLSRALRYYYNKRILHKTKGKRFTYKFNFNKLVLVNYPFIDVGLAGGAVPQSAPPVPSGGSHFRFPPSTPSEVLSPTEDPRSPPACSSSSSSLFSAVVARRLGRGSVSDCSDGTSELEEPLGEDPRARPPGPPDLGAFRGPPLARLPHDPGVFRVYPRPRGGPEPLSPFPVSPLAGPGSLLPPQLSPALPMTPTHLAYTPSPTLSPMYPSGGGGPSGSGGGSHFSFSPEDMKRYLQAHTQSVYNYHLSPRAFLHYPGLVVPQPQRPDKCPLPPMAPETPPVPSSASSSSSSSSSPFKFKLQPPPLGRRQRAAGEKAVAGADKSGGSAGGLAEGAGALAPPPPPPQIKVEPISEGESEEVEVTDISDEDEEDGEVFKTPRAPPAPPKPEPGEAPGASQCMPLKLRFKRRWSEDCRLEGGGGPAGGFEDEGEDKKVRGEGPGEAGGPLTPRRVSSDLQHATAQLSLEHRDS
# Summary of the method: as §1
# ETV3L = molecular target: T7, ETV3L (Homo sapiens, UniProt Q6ZN32 1-361); conditions: protein: recombinant; tags: N-terminal GST; dsDNA, one strand shown
# T7 sequence: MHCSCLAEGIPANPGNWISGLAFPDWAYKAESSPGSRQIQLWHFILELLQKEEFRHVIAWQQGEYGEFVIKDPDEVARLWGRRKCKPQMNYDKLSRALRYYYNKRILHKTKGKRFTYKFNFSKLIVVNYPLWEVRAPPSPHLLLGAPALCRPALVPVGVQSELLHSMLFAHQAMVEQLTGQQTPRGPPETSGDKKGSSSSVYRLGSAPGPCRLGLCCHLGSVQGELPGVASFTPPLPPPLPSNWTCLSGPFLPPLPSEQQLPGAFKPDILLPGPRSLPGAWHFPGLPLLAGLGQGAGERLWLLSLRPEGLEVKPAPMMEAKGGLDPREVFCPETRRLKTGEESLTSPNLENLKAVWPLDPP
# Summary of the method: as §1
# ETS2 = molecular target: T8, ETS2 (Homo sapiens, UniProt P15036 1-469); conditions: protein: recombinant; tags: N-terminal GST; dsDNA, one strand shown
# T8 sequence: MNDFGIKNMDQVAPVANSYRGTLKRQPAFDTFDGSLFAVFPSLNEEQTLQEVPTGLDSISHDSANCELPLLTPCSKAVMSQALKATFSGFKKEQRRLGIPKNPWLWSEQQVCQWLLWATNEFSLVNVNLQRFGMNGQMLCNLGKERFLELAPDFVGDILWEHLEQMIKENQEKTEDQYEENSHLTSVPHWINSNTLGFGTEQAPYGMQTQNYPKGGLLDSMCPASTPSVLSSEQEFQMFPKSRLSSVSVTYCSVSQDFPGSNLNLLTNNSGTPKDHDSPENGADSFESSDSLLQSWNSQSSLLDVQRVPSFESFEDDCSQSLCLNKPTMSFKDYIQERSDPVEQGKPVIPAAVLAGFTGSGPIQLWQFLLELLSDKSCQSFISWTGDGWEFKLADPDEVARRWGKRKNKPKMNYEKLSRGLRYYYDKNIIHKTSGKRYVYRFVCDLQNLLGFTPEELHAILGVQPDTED
# Summary of the method: as §1
# SPDEF = molecular target: T9, SPDEF (Homo sapiens, UniProt O95238 1-335); conditions: protein: recombinant; tags: N-terminal GST; dsDNA, one strand shown
# T9 sequence: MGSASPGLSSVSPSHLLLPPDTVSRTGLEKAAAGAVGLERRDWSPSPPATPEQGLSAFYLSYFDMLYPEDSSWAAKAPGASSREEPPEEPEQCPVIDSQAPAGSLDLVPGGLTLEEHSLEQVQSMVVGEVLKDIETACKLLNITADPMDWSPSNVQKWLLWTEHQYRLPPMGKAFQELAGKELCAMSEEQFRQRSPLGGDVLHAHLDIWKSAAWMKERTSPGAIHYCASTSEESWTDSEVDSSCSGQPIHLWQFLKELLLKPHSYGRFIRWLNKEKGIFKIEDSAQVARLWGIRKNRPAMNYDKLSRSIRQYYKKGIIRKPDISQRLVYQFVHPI
# Summary of the method: as §1
# ETV7 = molecular target: T10, ETV7 (Homo sapiens, UniProt Q9Y603 1-341); conditions: protein: recombinant; tags: N-terminal GST; dsDNA, one strand shown
# T10 sequence: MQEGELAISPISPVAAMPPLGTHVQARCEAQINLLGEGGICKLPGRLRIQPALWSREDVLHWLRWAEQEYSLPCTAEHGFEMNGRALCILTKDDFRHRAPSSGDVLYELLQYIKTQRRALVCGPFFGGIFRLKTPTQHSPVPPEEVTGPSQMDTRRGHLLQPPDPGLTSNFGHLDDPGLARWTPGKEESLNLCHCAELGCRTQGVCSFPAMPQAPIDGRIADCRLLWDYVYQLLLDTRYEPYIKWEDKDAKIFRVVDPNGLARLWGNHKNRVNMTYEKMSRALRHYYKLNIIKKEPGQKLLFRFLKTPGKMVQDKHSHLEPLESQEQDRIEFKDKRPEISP
# Summary of the method: as §1
# ELF5 = molecular target: T11, ELF5 (Homo sapiens, UniProt Q9UKW6-2 1-255); conditions: protein: recombinant; tags: N-terminal GST; dsDNA, one strand shown
# T11 sequence: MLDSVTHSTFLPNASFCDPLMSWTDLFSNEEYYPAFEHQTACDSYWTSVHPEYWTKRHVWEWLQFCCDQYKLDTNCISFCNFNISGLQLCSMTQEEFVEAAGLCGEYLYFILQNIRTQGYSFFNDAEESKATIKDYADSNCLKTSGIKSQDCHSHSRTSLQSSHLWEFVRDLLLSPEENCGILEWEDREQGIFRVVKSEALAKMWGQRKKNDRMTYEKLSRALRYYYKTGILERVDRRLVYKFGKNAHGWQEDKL
# Summary of the method: as §1
# ETV3 = molecular target: T12, ETV3 (Homo sapiens, UniProt P41162-2 1-143); conditions: protein: recombinant; tags: N-terminal GST; dsDNA, one strand shown
# T12 sequence: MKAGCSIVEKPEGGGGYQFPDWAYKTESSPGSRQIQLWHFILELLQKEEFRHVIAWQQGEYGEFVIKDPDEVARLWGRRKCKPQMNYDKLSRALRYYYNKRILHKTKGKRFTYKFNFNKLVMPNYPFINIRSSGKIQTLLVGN
# Summary of the method: as §1
# ETV6 = ETV6 (Homo sapiens, UniProt P41212 1-452); conditions: protein: recombinant; tags: N-terminal GST; dsDNA, one strand shown
# Summary of the method: as §1
# Sequence of ETV6 (P41212 whole entry): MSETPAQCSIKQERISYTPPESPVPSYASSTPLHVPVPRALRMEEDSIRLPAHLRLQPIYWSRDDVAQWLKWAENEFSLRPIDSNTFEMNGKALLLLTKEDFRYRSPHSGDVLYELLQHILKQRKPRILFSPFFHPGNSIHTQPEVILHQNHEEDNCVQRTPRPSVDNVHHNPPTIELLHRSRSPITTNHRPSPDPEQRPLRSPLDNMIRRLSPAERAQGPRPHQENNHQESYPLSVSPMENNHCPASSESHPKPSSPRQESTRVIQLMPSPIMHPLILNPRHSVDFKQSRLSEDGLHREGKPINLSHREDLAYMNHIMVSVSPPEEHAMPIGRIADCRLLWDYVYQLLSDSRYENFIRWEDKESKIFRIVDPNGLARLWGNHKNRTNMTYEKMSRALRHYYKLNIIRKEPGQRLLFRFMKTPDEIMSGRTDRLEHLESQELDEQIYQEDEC
# Sequence of ELF4 (Q99607 whole entry): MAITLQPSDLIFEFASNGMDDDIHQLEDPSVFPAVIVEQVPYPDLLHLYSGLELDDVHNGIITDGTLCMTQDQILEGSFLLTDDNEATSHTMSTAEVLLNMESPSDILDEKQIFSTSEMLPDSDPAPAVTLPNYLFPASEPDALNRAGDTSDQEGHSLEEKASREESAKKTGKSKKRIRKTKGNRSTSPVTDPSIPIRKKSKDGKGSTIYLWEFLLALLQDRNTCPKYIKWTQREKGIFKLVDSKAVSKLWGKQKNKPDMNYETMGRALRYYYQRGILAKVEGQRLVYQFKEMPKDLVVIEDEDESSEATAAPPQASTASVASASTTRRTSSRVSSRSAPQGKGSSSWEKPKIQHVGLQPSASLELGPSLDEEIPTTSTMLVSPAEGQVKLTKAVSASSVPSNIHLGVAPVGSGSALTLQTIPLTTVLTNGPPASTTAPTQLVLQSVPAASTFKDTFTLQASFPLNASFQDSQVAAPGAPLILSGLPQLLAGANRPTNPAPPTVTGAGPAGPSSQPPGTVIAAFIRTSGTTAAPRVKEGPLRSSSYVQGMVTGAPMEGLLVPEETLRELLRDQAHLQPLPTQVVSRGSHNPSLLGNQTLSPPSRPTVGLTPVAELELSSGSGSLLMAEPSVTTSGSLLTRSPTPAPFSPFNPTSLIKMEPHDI
# Sequence of HSF1 (Q00613 whole entry): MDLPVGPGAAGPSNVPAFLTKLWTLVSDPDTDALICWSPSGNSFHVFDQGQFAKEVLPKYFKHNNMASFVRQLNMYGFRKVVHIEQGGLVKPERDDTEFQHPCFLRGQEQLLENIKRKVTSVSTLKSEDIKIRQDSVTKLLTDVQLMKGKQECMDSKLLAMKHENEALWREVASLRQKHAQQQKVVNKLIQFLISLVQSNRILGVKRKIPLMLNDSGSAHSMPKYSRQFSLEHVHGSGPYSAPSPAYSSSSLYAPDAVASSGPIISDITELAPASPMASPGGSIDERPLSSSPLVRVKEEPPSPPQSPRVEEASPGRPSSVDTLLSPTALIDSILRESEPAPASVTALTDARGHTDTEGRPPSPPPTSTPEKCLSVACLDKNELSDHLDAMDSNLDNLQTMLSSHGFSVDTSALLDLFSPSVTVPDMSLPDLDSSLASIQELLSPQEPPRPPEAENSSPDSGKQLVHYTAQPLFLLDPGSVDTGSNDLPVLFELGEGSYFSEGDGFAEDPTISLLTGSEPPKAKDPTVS
# Sequence of ETV1 (P50549 whole entry): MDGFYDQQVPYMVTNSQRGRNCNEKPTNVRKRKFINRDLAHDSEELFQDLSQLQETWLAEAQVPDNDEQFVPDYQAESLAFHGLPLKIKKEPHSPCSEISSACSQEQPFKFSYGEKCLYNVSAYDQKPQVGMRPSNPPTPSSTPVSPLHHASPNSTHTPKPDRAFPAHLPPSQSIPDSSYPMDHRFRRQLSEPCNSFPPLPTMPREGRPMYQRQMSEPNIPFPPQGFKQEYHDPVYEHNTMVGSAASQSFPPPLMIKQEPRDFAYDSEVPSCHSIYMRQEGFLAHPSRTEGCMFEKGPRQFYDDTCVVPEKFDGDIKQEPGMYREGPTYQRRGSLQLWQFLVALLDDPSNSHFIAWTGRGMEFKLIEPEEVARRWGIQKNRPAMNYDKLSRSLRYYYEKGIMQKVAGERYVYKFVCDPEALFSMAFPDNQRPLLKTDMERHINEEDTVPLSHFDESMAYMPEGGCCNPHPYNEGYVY
# Sequence of CRX (O43186 whole entry): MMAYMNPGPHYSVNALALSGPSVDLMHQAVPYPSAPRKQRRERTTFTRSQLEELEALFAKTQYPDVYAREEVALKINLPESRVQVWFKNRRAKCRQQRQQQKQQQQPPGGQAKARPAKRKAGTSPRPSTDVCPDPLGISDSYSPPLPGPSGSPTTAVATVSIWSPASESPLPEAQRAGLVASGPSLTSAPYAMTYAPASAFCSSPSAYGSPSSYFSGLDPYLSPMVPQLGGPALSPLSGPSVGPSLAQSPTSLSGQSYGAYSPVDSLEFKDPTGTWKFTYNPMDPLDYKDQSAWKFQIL
# Sequence of ETV5 (P41161 whole entry): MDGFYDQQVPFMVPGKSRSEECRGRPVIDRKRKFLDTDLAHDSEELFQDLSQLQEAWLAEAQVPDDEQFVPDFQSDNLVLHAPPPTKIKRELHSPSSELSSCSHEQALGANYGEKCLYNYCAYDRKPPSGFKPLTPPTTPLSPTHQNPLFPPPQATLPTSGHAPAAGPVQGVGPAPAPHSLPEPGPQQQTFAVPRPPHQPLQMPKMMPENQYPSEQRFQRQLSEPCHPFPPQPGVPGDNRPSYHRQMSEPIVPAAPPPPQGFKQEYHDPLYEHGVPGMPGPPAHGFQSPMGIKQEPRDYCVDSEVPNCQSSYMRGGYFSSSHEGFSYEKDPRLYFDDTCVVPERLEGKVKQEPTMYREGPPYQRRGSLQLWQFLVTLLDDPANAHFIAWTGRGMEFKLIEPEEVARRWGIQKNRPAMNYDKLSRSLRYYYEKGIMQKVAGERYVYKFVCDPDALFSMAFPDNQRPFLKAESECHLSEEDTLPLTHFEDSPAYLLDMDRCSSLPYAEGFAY
sequence,measurement,setting,value
CCTGCG,binding signal,FEV,"1.28 fold enrichment (6-mer frequency, TF over GST control)"
same,binding signal,ETV5,"1.27 fold enrichment (6-mer frequency, TF over GST control)"
same,binding signal,HSF1,"1.1 fold enrichment (6-mer frequency, TF over GST control)"
same,binding signal,SPIC,"1.12 fold enrichment (6-mer frequency, TF over GST control)"
same,binding signal,ELF4,"1.32 fold enrichment (6-mer frequency, TF over GST control)"
same,binding signal,ELK4,"1.37 fold enrichment (6-mer frequency, TF over GST control)"
same,binding signal,ETV2,"1.41 fold enrichment (6-mer frequency, TF over GST control)"
same,binding signal,ELF3,"1.23 fold enrichment (6-mer frequency, TF over GST control)"
same,binding signal,CRX,"1.05 fold enrichment (6-mer frequency, TF over GST control)"
same,binding signal,ETV1,"1.39 fold enrichment (6-mer frequency, TF over GST control)"
same,binding signal,ERF,"1.22 fold enrichment (6-mer frequency, TF over GST control)"
same,binding signal,ETV3L,"1.49 fold enrichment (6-mer frequency, TF over GST control)"
same,binding signal,ETS2,"1.27 fold enrichment (6-mer frequency, TF over GST control)"
same,binding signal,SPDEF,"1.23 fold enrichment (6-mer frequency, TF over GST control)"
same,binding signal,ETV7,"1.38 fold enrichment (6-mer frequency, TF over GST control)"
same,binding signal,ELF5,"1.3 fold enrichment (6-mer frequency, TF over GST control)"
same,binding signal,ETV3,"1.4 fold enrichment (6-mer frequency, TF over GST control)"
same,binding signal,ETV6,"1.35 fold enrichment (6-mer frequency, TF over GST control)"
